Measured values published in PMC5540273 (PLoS ONE, 2017).

Assays:
Details in all cases: concentration: 1 μM, replicates: in singlicate; n = 1
PIP5K1A = test system: PIP5K1A
PIP5K1C = test system: PIP5K1C
PIP5K2B = test system: PIP5K2B
PIP5K2C = test system: T1, PIP5K2C
T1 construct: gene PIP4K2C

PKAC-alpha = test system: T2, PKAC-alpha
T2 construct: gene PRKACA

PKAC-beta = test system: T3, PKAC-beta
T3 construct: gene PRKACB

PKMYT1 = test system: PKMYT1
PKN1 = test system: PKN1
PKN2 = test system: PKN2
PLK1 = test system: PLK1
PLK2 = test system: PLK2
PLK3 = test system: PLK3
PLK4 = test system: PLK4
PRKCD = test system: PRKCD
PRKCE = test system: PRKCE
PRKCH = test system: PRKCH
PRKCI = test system: PRKCI
PRKCQ = test system: PRKCQ
PRKD1 = test system: PRKD1
PRKD2 = test system: PRKD2
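Further: KINOMEscan kinase panel screen.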

Structure (SMILES) | %Inh (PIP5K1A) [%] | %Inh (PIP5K1C) [%] | %Inh (PIP5K2B) [%] | %Inh (PIP5K2C) [%] | %Inh (PKAC-alpha) [%] | %Inh (PKAC-beta) [%] | %Inh (PKMYT1) [%] | %Inh (PKN1) [%] | %Inh (PKN2) [%] | %Inh (PLK1) [%] | %Inh (PLK2) [%] | %Inh (PLK3) [%] | %Inh (PLK4) [%] | %Inh (PRKCD) [%] | %Inh (PRKCE) [%] | %Inh (PRKCH) [%] | %Inh (PRKCI) [%] | %Inh (PRKCQ) [%] | %Inh (PRKD1) [%] | %Inh (PRKD2) [%]
Cc1ccc(Nc2ccnc(Nc3ccc(C)c(F)c3)n2)cc1O.Cl [GW582868] | 27 | 47 | 5 | 70 | 0 | 0 | 0 | 23 | 0 | 0 | 0 | 3 | 0 | 0 | 6 | 0 | 25 | 0 | 0 | 0
COc1cc(Nc2nccc(N3CCC(NC(=O)Nc4ccc5c(c4)OCO5)C3)n2)cc(OC)c1OC (stereo not shown) [GSK1379766] | 19 | 56 | 0 | 92.3 | 0 | 0 | 0 | 35 | 0 | 2 | 0 | 2 | 48 | 0 | 8 | 0 | 11 | 0 | 0 | 0
Cc1cccc(Nc2nc(N[C@H]3CCCC[C@H]3N)ncc2C(N)=O)c1.Cl [GSK986310] | 0 | 63 | 9 | 12 | 19 | 29 | 16 | 34 | 9 | 1 | 0 | 0 | 16 | 53 | 56 | 43 | 28 | 53 | 50 | 56
Cc1ccccc1CC(=O)N1CCc2cc(-c3cn(C)c4ncnc(N)c34)ccc21 [GSK2603346] | 0 | 15 | 0 | 5 | 0 | 0 | 0 | 15 | 20 | 0 | 2 | 0 | 0 | 0 | 0 | 51 | 22 | 35 | 18 | 0
COC(=O)Nc1nc2ccc(Oc3ccc(NC(=O)Nc4cc(C(F)(F)F)ccc4F)cc3)cc2[nH]1.Cl [GW654607] | 0 | 30 | 34 | 16 | 0 | 6 | 0 | 39 | 16 | 0 | 0 | 0 | 0 | 4 | 12 | 8 | 21 | 16 | 28 | 3
Fc1cc(Cl)ccc1Nc1ccnc2cc(-c3ccc(CN4CCSCC4)o3)ccc12 [GW560106] | 30 | 59 | 9 | 74 | 27 | 22 | 0 | 0 | 0 | 0 | 0 | 0 | 97.6 | 14 | 13 | 21 | 23 | 0 | 24 | 19
Cc1ccc(NC(=O)c2ccc(Cl)c(Cl)c2)cc1-c1ccc(C(=O)Nc2ccncc2)cc1 [GSK1398460] | 0 | 0 | 0 | 0 | 13 | 7 | 31 | 1 | 15 | 0 | 0 | 0 | 8 | 0 | 10 | 22 | 0 | 15 | 15 | 0
Cn1cc(-c2ccc3c(c2)CCN3C(=O)Cc2cc(F)cc(C(F)(F)F)c2)c2c(N)ncnc21 [GSK2635225] | 27 | 28 | 2 | 15 | 6 | 0 | 0 | 6 | 0 | 8 | 3 | 0 | 0 | 18 | 1 | 0 | 0 | 17 | 0 | 14
COC(=O)Nc1nc2ccc(Oc3ccc(CC(=O)Nc4cc(C(F)(F)F)ccc4F)cc3)cc2[nH]1 [GW680903] | 7 | 37 | 2 | 31 | 0 | 0 | 0 | 0 | 0 | 0 | 0 | 0 | 0 | 0 | 9 | 0 | 17 | 0 | 0 | 0
Fc1cc(Cl)ccc1Nc1ccnc2cc(-c3ccc(CN4CCOCC4)o3)ccc12 [GW560109] | 0 | 44 | 31 | 75 | 8 | 37 | 0 | 100 | 0 | 0 | 0 | 0 | 81 | 0 | 5 | 3 | 22 | 31 | 0 | 2
Cl.N#CCc1ccc(Nc2nccc(Nc3ccc(Oc4ccccc4)cc3)n2)cc1 [GW639905] | 26 | 34 | 20 | 78 | 0 | 0 | 0 | 39 | 0 | 0 | 0 | 0 | 1 | 0 | 6 | 0 | 4 | 0 | 0 | 0
COc1cccc(NC(=O)NCCNc2ccnc(Nc3ccc(F)cc3)n2)c1 [GSK1379879] | 40 | 63 | 13 | 29 | 0 | 0 | 1 | 12 | 0 | 0 | 0 | 0 | 4 | 0 | 18 | 5 | 20 | 12 | 0 | 0
O=C(Nc1n[nH]c2nc(-c3ccccc3)ccc12)C1CC1 [SB-708999] | 46 | 84 | 12 | 34 | 4 | 0 | 0 | 11 | 0 | 16 | 0 | 0 | 17 | 0 | 2 | 24 | 27 | 0 | 0 | 7
Nc1ncnc2scc(-c3ccc(NC(=O)Cc4cc(F)ccc4F)cc3)c12.O=C(O)C(F)(F)F [SB-731254-M] | 0 | 0 | 0 | 0 | 13 | 15 | 23 | 4 | 26 | 9 | 66 | 47 | 35 | 27 | 2 | 34 | 43 | 3 | 0 | 0
COc1ccc(C)c(Nc2ccnc(Nc3ccc(-c4cnc[nH]4)cc3)n2)c1.Cl [GW784041] | 0 | 33 | 33 | 67 | 8 | 22 | 2 | 0 | 0 | 11 | 0 | 0 | 15 | 30 | 12 | 0 | 25 | 0 | 16 | 12
Nc1ncc(-c2cn[nH]c2)c2scc(-c3ccc4c(c3)CCN4C(=O)Cc3ccccc3)c12 [GSK2593067] | 0 | 30 | 0 | 0 | 20 | 19 | 0 | 12 | 9 | 0 | 17 | 0 | 0 | 0 | 0 | 16 | 32 | 17 | 0 | 0
Cc1cccc(Nc2nc(NCCN)ncc2C(N)=O)c1 [GSK1292139] | 50 | 83 | 15 | 20 | 0 | 0 | 7 | 18 | 29 | 6 | 0 | 0 | 10 | 26 | 44 | 22 | 2 | 7 | 85 | 87
